In PubChem BioAssay (Tox21):
Records with an inconclusive call do not appear. Where a call stands in place of a potency, no number is given. The source made the active and inactive calls. The call rests on the fitted dose curve; in most records, active means well fitted cell-killing curve with a large enough effect in the repeat runs; inconclusive means weak or mixed curves, or effect the other way; inactive means no such curve, though single readings can be large or run the other way.

Assay: qHTS assay to identify small molecule agonists of the estrogen receptor alpha (ER-alpha) signaling pathway in the presence of an antagonist - cell viability counter screen (AID 1259386); further: nearly all actives have a fitted effect of over 30% in size
Conditions: VM7Luc4E2 viability, CellTiter-Fluor fluorescence, 22 h; series mostly up to 92.4 µM
Text: National Center for Advancing Translational Sciences [NCATS]
NIH Chemical Genomics Center [NCGC]
U.S. Environmental Protection Agency [EPA]
National Institutes of Environmental Health Sciences [NIEHS]
National Toxicology Program [NTP]
U.S. Food and Drug Administration [FDA]
Estrogen receptor (ER), a member of nuclear hormone receptor plays an important role in development, metabolic homeostasis and reproduction. Two subtypes of ER, ER-alpha and ER-beta, have similar expression patterns with some uniqueness in both types. Endocrine disrupting chemicals (EDCs) and their interactions with steroid hormone receptors like ER causes disruption of normal endocrine function. Therefore, it is important to understand the effect of environmental chemicals in ER signaling pathway. For identifying ER agonists, VM7Luc4E2 cell line has been used in the current assay.
VM7Luc4E2 cell line (provided by Denison MS, University of California) endogenously expresses full-length ER-alpha and is stably transfected with a plasmid containing four estrogen responsive elements (ERE) upstream of a luciferase reporter gene. This current screening for measuring luciferase reporter gene activity using VM7Luc4E2 cells against Tox21 10K library collection is a confirmation study on agonist mode screening in presence of ER-antagonist (ICI-182,780) at 10.0nM final concentration. The cytotoxicity of the compounds was tested in parallel by measuring the cell viability using CellTiter-Fluor assay system (Promega, Madison, WI) in the same wells.
Tox21 Assay Protocol Summary:
VM7Luc4E2 cells were cultured in phenol red free assay medium containing 10% charcoal stripped FBS for 5 days prior to the assay. The cells were dispensed at 4,000 cells in 4uL of assay medium per well into white wall/solid-bottom 1536-well plates (Corning Life Sciences, Corning, NY) using a Multidrop Combi (Thermo Fisher Scientific Inc., Waltham, MA) dispenser. After the assay plates were incubated at 37C and 5% CO2 for 24hr, 1uL of 10.0nM (final concentration) ICI-182,780 or assay buffer was added using two separate tips of Flying Reagent Dispenser (FRD, Aurora Discovery, San Diego, CA). Then 23nL of compounds dissolved in DMSO at 15 concentrations and positive controls or DMSO only was transferred to the assay plates by a Pintool station (Wako, San Diego, CA). The assay plates were incubated at 37C and 5% CO2 for 22hr. After 21hr incubation at 37C, 1uL/well CellTiter-Fluor reagent (Promega Corporation, Madison, WI) was added to each well using FRD and after 1hr incubation at 37C and 5% CO2, the fluorescence signal was measured on ViewLux plate reader (PerkinElmer, Shelton, CT).

With `N#CCc1cccc(C(F)(F)F)c1` as the molecule, how does the Potency read?
The Potency was “inactive”.

With `CC(Cc1cccc(C(F)(F)F)c1)NCCOC(=O)c1ccccc1` (stereo not given) as the molecule, how does the Potency read?
Its Potency is “inactive”.

Which Potency does the source give for `NCCCOCCOCCOCCCN` here?
Its Potency is “inactive”.

Which Potency does the source give for `Oc1ccc(Cc2ccccc2)cc1` here?
Its Potency is “inactive”.

With `CC(C)c1ccccc1C(C)C` as the molecule, how does the Potency read?
The Potency was “inactive”.

For `OCCC1CCCCN1` (stereo not given), which Potency is on record?
Its Potency is “inactive”.

For `CC(C)c1ccc2c(C(C)C)cc(C(C)C)c(S(=O)(=O)O)c2c1`, which Potency is on record?
Its Potency is “inactive”.

Which Potency does the source give for `CCCc1ccccc1` here?
Its Potency is “inactive”.

For `Nc1cnn([C@@H]2O[C@H](CO)[C@@H](O)[C@H]2O)c(=O)n1`, which Potency is on record?
Its Potency is “inactive”.

With `CCCCCCCC/C=C\CCCCCCCC(N)=O` as the molecule, how does the Potency read?
The Potency was “inactive”.

Which Potency does the source give for `Cl/C(=C\n1cncn1)c1ccc(Cl)cc1Cl` here?
The Potency was “inactive”.

With `O=c1[nH]cnc2ccccc12` as the molecule, how does the Potency read?
Its Potency is “inactive”.

With `c1ccc(CNCc2ccccc2)cc1` as the molecule, how does the Potency read?
The Potency was “inactive”.

For `CCOC(=O)C1=NN(c2ccccc2)C(=O)C1`, which Potency is on record?
Its Potency is “inactive”.

For `CN1CCN(C2=Nc3cc(Cl)ccc3Nc3ccccc32)CC1`, which Potency is on record?
The Potency was “inactive”.

With `Cc1ccc(C(=O)C(C)CN2CCCCC2)cc1` (stereo not given) as the molecule, how does the Potency read?
The Potency was “inactive”.

With `CC(C)(C)c1cc(CO)cc(C(C)(C)C)c1O` as the molecule, how does the Potency read?
The Potency was “inactive”.

Which Potency does the source give for `NCCCN(CCO)CCO` here?
The Potency was “inactive”.

Which Potency does the source give for `C=CC(C)(CCC=C(C)C)OC(=O)c1ccccc1` (stereo not given) here?
The Potency was “inactive”.

Which Potency does the source give for `O=C(O)Cn1c(C(=O)Nc2nc(-c3ccccc3Cl)cs2)cc2ccccc21` here?
The Potency was “inactive”.

With `c1ccc(-c2nc[nH]c2-c2ccccc2)cc1` as the molecule, how does the Potency read?
The Potency was “inactive”.

Which Potency does the source give for `C=C(C)C(=O)OCCN(C)C` here?
Its Potency is “inactive”.

Which Potency does the source give for `CCCCOc1cc(C(=O)OCCN(CC)CC)ccc1N` here?
The Potency was “inactive”.

With `CCCCCc1ccc(N)cc1` as the molecule, how does the Potency read?
The Potency was “inactive”.

With `Cc1ccc(C(C)c2ccc(C)c(C)c2)cc1C` as the molecule, how does the Potency read?
The Potency was “inactive”.

With `Cn1c(=O)c2c(ncn2CC(O)CO)n(C)c1=O` (stereo not given) as the molecule, how does the Potency read?
The Potency was “inactive”.

Which Potency does the source give for `Nc1nc(N)c(-c2ccccc2)s1` here?
Its Potency is “inactive”.

Which Potency does the source give for `CCCC(C)C` here?
Its Potency is “inactive”.

With `CCN(CC)CCOC(=O)C1(c2ccccc2)CCCC1` as the molecule, how does the Potency read?
Its Potency is “inactive”.

Which Potency does the source give for `CN1CCC[C@@H]1c1cccnc1` here?
Its Potency is “inactive”.

For `CC1(C)[C@H]2CC[C@]1(C)[C@H](O)C2`, which Potency is on record?
Its Potency is “inactive”.

With `CC(C)NCC(O)c1cc(O)cc(O)c1` (stereo not given) as the molecule, how does the Potency read?
The Potency was “inactive”.

Which activity change, negative = cytotoxicity does the source give for `CCN(CCO)CCCC(C)Nc1ccnc2cc(Cl)ccc12` (stereo not given) here?
Its activity change, negative = cytotoxicity is -3.53% [at 8.39 µM] (inactive).

With `O=C(O)Cc1sc(-c2ccccc2)nc1-c1ccc(Cl)cc1` as the molecule, how does the Potency read?
Its Potency is “inactive”.

For `O=C(Cl)c1ccc([N+](=O)[O-])cc1`, which Potency is on record?
Its Potency is “inactive”.

For `Cc1c(Cn2ccnc2)c2ccccc2n1CCC(=O)O`, which Potency is on record?
The Potency was “inactive”.

With `Nc1ccc(C(=O)N2CC3CC(CN(Cc4ccccc4)C3)C2)cc1` as the molecule, how does the Potency read?
The Potency was “inactive”.

Which Potency does the source give for `CC/C(=C\C(=N/O)C(N)=O)C(C)[N+](=O)[O-]` (stereo not given) here?
The Potency was “inactive”.

With `CN(C)CC/C=C1\c2ccccc2COc2ccccc21` as the molecule, how does the Potency read?
Its Potency is “inactive”.

Which Potency does the source give for `Cc1cc(CC(=O)O)c(C)n1-c1ccc(Cl)cc1` here?
Its Potency is “inactive”.
